This note sets out measurements from PubChem BioAssay AID743314 (Broad Institute, 2014).

Results with a measured potency or affinity are listed apart. Records with an inconclusive call do not appear. Calls of active or inactive are those of the source.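 Rule for the calls: active = fitted half-maximal concentration no higher than twice the top tested dose, in every repeat run; inconclusive = repeat runs disagree, poor fit, or flat partial inhibition; inactive = the rest.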

Endoplasmic reticulum aminopeptidase 1 (Homo sapiens), sequence (Q9NZ08 whole entry, looked up): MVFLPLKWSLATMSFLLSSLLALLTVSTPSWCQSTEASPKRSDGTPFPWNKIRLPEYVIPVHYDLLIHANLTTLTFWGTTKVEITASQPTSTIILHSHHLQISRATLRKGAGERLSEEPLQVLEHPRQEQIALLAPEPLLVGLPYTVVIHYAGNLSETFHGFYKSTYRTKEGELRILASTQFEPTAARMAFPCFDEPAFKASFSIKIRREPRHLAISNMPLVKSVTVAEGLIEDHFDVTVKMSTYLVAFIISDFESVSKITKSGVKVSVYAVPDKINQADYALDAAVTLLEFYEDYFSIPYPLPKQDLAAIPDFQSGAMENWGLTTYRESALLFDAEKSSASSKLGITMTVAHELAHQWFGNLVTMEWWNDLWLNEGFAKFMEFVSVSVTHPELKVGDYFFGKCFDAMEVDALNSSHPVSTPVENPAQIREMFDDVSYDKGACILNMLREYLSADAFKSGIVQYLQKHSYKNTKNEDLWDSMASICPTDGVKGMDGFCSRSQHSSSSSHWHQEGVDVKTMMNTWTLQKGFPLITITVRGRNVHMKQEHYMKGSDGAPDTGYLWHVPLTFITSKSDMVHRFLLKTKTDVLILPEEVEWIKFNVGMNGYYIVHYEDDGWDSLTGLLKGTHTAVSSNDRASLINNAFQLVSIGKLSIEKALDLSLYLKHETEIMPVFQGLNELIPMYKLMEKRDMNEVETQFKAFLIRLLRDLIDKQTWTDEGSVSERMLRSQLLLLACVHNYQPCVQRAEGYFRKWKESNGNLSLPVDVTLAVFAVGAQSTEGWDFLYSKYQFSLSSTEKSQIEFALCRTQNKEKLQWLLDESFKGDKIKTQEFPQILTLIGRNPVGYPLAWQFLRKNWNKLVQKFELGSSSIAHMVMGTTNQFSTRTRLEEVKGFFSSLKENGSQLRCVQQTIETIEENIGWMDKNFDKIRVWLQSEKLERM

The assay has as its target Endoplasmic reticulum aminopeptidase 1 (Homo sapiens) (UniProt Q9NZ08). The assay can be described thus: inhibition of human ERAP1 enzyme activity – biochemical, cherry-pick, set 2, plate reader, dose response (AID 743314). The note with it: Recombinant ERAP1, Leu-AMC fluorescence, 60 min; series mostly up to 11 µM.
On to `Cc1cccc(NC(=O)Nc2ccc3c(c2)C(=O)N(C)[C@H]2CC[C@H](CC(=O)O)O[C@H]2CO3)c1`, for which the outcome was inactive.

Take `C[C@@H]1CCCCO[C@@H](CN(C)C)[C@H](C)CN([C@H](C)CO)C(=O)c2cc(NS(=O)(=O)c3ccc(Cl)cc3)ccc2O1`: the outcome was inactive.

For the compound `C[C@@H]1CN([C@@H](C)CO)C(=O)c2cc(NS(=O)(=O)c3ccc(Cl)cc3)ccc2O[C@@H](C)CCCCO[C@H]1CN(C)C`, the result was inactive.

In the case of `C[C@H](CO)N1C[C@H](C)[C@H](CN(C)C)OCCCC[C@H](C)Oc2ccc(NS(=O)(=O)c3ccc(Cl)cc3)cc2C1=O`, the outcome was inactive.

In the case of `COc1ccc(CN(C)C[C@H]2OCCCC[C@@H](C)Oc3ccc(NS(=O)(=O)c4cccs4)cc3C(=O)N([C@@H](C)CO)C[C@@H]2C)cc1`, the result was inactive.

With `CC(Sc1nnc(-c2cccnc2)n1C)C(=O)N1CCOCC1` (configuration not stated), the result was inactive.

Turning to `CCc1nnc(NC(=O)c2cc(S(=O)(=O)N3CCOCC3)ccc2N2CCCCC2)s1`, the result was inactive.

Consider `COc1ccc(CN(C)C(=O)CCCNC(=O)c2ccc(Cl)cc2)cc1`, for which the outcome was inactive.

As for `CCn1c(SCC(=O)NC2CCCCC2)nc2ccccc2c1=O`, the result was inactive.

In the case of `COc1ccc(CN(C)C[C@H]2OCCCC[C@@H](C)Oc3ccc(NS(=O)(=O)c4cccs4)cc3C(=O)N([C@H](C)CO)C[C@@H]2C)cc1`, the result was inactive.

As for `CC(=O)N(C)C[C@H]1Oc2cc(C#CC(C)C)ccc2S(=O)(=O)N([C@@H](C)CO)C[C@H]1C`, the result was inactive.

In the case of `CCOC(=O)N1CCc2c(sc(NC(=O)c3ccc(S(=O)(=O)N4CCCC4)cc3)c2C#N)C1`, the result was inactive.

In the case of `C[C@H](CO)N1C[C@H](C)[C@H](CN(C)C(=O)Nc2ccc(F)cc2)Oc2ccc(NC(=O)CCN3CCOCC3)cc2C1=O`, the outcome was inactive.

Take `Cc1noc(C)c1NC(=O)N(C)C[C@H]1Oc2c(NC(=O)Nc3ccc(F)cc3)cccc2C(=O)N([C@@H](C)CO)C[C@@H]1C`: the outcome was inactive.

Take `COc1ccc(CN(C)C[C@H]2OCCCC[C@H](C)Oc3ccc(NS(=O)(=O)c4cccs4)cc3C(=O)N([C@@H](C)CO)C[C@@H]2C)cc1`: the result was inactive.

For the compound `O=C(C[C@@H]1CC[C@@H]2[C@H](COC[C@@H](O)CN2C(=O)Cc2ccccc2)O1)NC1CCC1`, the outcome was inactive.

`CN(C)C(=O)[C@@H]1[C@@H](CO)[C@@H]2Cn3c(ccc(/C=C/c4ccccc4)c3=O)[C@@H]2N1C(=O)c1cnccn1`: the result was inactive.

In the case of `CC(=O)Oc1cc2oc(=O)cc(C)c2cc1Cl`, the outcome was inactive.

On to `C[C@@H]1CCCCO[C@H](CN(C)Cc2ccc(C(=O)O)cc2)[C@H](C)CN([C@@H](C)CO)C(=O)c2cc(NC(=O)Nc3ccc(C(F)(F)F)cc3)ccc2O1`, for which the result was inactive.

In the case of `COc1ccc(S(=O)(=O)N(C)C[C@H]2Oc3ccc(N(C)C)cc3CC(=O)N([C@H](C)CO)C[C@H]2C)cc1`, the outcome was inactive.

Turning to `N#Cc1ccc(-c2ccc([C@H]3[C@H](CO)N4C(=O)CN(C(=O)C5CC5)C[C@@H]34)cc2)cc1`, the outcome was inactive.

Regarding `COc1ccc(-c2c(C)c3ccc(O)cc3oc2=O)cc1OC`, the result was inactive.

As to `Cc1noc(C)c1NC(=O)N(C)C[C@H]1Oc2c(NC(=O)Nc3ccc(F)cc3)cccc2C(=O)N([C@@H](C)CO)C[C@H]1C`, the outcome was inactive.

Turning to `CCN(CC(=O)Nc1ccccc1C(F)(F)F)C(=O)Cn1c(=O)cnc2ccccc21`, the outcome was inactive.

Turning to `C[C@H](CO)N1C[C@H](C)[C@@H](CN(C)C(=O)Nc2ccccc2)Oc2ccc(NC(=O)Nc3cccc4ccccc34)cc2C1=O`, the result was inactive.

With `COCC(=O)N1CCC2(CC1)CN(Cc1ccccc1F)[C@H](CO)c1[nH]c3cc(OC)ccc3c12`, the outcome was inactive.

For `Cc1noc(C)c1NC(=O)N(C)C[C@@H]1Oc2c(NC(=O)Nc3ccc(F)cc3)cccc2C(=O)N([C@@H](C)CO)C[C@@H]1C`, the result was inactive.

Regarding `CCOC(=O)c1nnn(CC(=O)Nc2ccccc2)c1C(=O)OCC`, the outcome was inactive.

As for `C[C@@H]1CCCCO[C@H](CN(C)S(=O)(=O)c2ccccc2)[C@H](C)CN([C@H](C)CO)C(=O)c2cc(NS(=O)(=O)c3ccc(Cl)cc3)ccc2O1`, the outcome was inactive.

For `COc1ccc(CN(C)C[C@H]2Oc3ccc(NS(=O)(=O)c4ccc(C)cc4)cc3C(=O)N([C@@H](C)CO)C[C@@H]2C)cc1`, the result was inactive.

Turning to `CN(Cc1ccccc1)C(=O)c1ncn(C)c1C(=O)N(C)Cc1ccccc1`, the outcome was inactive.

With `CCCNC(=O)C[C@@H]1CC[C@@H]2[C@H](COC[C@H](O)CN2C(=O)Nc2cccc(Cl)c2)O1`, the result was inactive.
